Laboratory results published in PubChem BioAssay AID624418 (National Center for Advancing Translational Sciences (NCATS), 2012).
Hit rate of the full screen: of about 410,000 compounds, about 530 (0.13%) were called active. A call without a number means that no potency is given here. Roughly 5% stayed inconclusive and do not appear here. The sample holds actives, similar compounds and a random draw of the others, so the mix is not that of the screen. A number with no mark means an inactive call. Calls come from the whole dose curve; as a rule, active = well fitted inhibition curve with a large enough effect; inconclusive = small, poorly fitted or top-dose-only effect, or another doubt; inactive = no such curve, though single readings can be large or run the other way.

assay: qHTS of GLP-1 Receptor Inverse Agonists: Cytotox Screen; settings: HEK293 cAMP-luciferase reporter cells, luminescence, 24 h; series mostly up to 38.3 µM;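 note: loss of luciferase light is scored as toxicity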
In short: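 Seeding density was 200 cells/uL; after overnight-length (12 h) culture, 23 nL compounds went on for 24 h at 37 °C. Readout used a luciferase detection reagent, luminescence taken after 12 min at room temperature.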
Potency is the fitted concentration of half-maximal effect.

Structure (SMILES) | Potency | activity change, negative = inhibition
Cc1ccc2nc(COc3ccccc3NC(=O)Nc3ccc(F)c(Cl)c3)cc(=O)n2c1 | inactive | 
CCCCN(CC)C(=O)c1c[nH]c2ccc(S(=O)(=O)Nc3cccc(OC)c3)cc2c1=O | inactive | 
CCOC(=O)C1=CCC2C(=O)N(Cc3ccccc3)C(=O)C12 (stereo not given) | inactive | 
O=C(NCC12CC3CC(CC(C3)C1)C2)c1cc2nc(-c3ccccc3)cc(C(F)(F)F)n2n1 | inactive | 
Cc1ccc(-n2c(SCC(=O)Nc3cccc(F)c3)nc3c(oc4ccccc43)c2=O)cc1C | inactive | 
CCCCOC(=O)/C(C#N)=C/c1ccc(-c2cccc(C(F)(F)F)c2)o1 | inactive | 
CCCCNC(=S)N/N=C1\CCCCc2ccccc21 | inactive | 
Cn1c(C(=O)Nc2cccc(C(F)(F)F)c2)cc2c(=O)n3ccccc3nc21 | inactive | 
CC(C)Oc1ccc(NC(=O)c2cc3ccccc3o2)cc1 | inactive | 
CCOC(=O)N1CCc2c(sc3c2c(=O)n(-c2ccc(CC)cc2)c(=O)n3C)C1 | inactive | 
COc1cc(C2c3c(oc4ccccc4c3=O)C(=O)N2c2nc(C)c(C)s2)ccc1O (stereo not given) | inactive | 
COC(=O)c1ccc(NC(=O)c2cccc3c2C(=O)N(C2CCCCC2)C3)cc1 | inactive | 
CCc1ccccc1NC(=O)CSc1nnc(-c2ccccc2)c(-c2ccccc2)n1 | inactive | 
CN(Cc1ccccc1)C(=O)CCS(=O)(=O)c1cc(Br)cc2c1N(C(=O)C1CC1)CC2 | inactive | 
CC1CC2=C(CC1/C=N/NC(N)=S)C(C)(C)CCC2 (stereo not given) | 2.24 µM (active) | 
Cc1ccc(Cl)cc1NC(=O)/C(C#N)=C\c1cn(Cc2ccc(F)cc2)c2ccccc12 | inactive | 
Cc1ccc(-c2noc(CSc3nnc(-c4ccc(Cl)cc4)n3C)n2)cc1 | inactive | 
CCc1ccc(NC(=O)CSc2nc3c([nH]c4ccccc43)c(=O)n2-c2cccc(OC)c2)cc1 | inactive | 
CCOc1ccccc1NC(=O)C1CCCN(S(=O)(=O)c2cn(C)cn2)C1 (stereo not given) | inactive | 
Cc1ccc2oc(=O)c3cnn(CC(=O)NCc4ccccc4Cl)c3c2c1 | inactive | 
CCN1CCN(c2ncnc3c2cnn3-c2ccc(C)c(C)c2)CC1 | inactive | 
S=C(NCCc1ccccc1)NCc1ccccc1Cl | inactive | 
Cc1ccc2nc(COc3cccc(NC(=O)c4ccccc4Cl)c3)cc(=O)n2c1 | inactive | 
CCOc1ccc(NC(=O)Cn2c(=O)n(CCCC(=O)NCc3ccc4c(c3)OCO4)c(=O)c3ccccc32)cc1 | inactive | 
CC/C(=N\NC(=S)NC(C)C)c1ccc(OC(F)F)cc1 | 4.47 µM (active) | 

Structure (SMILES) | Potency | activity change, negative = inhibition
CC(=O)Nc1ccc(NC(=O)CSc2nnc3c4cc(Br)ccc4n(C)c3n2)cc1 | inactive | 
O=S(=O)([N-]c1nc2ccccc2nc1-[n+]1ccc(Cc2ccccc2)cc1)c1ccc(Br)s1 | 10 µM (active) | 
COC(=O)c1c(NC(=O)c2ccc(Cl)c(Cl)c2)sc2c1CCCC2 | inactive | 
CCN(CC(=O)NC(=O)NCc1ccccc1)Cc1nc2ccccc2c(=O)[nH]1 | 6.31 µM (active) | 
CCn1cc(C(=O)OCC(=O)Nc2cc(C)cc(C)c2)c(=O)c2ccc(C)nc21 | inactive | 
Cc1oc(C)c2c(=O)cc(-c3ccc4c(c3)OCO4)cc(OC(=O)c3ccc(Cl)cc3)c12 | inactive | 
COc1ccc(-c2nn3c(-c4ccc(OC)cc4)nnc3c3ccccc23)cc1 | inactive | 
Cc1c(C(=O)NCCN2CCOCC2)sc2nc(-c3ccc(F)cc3)cn12 | inactive | 
Cc1ccc(-n2c(=O)c3cccnc3n2CC(=O)Nc2ccccc2C(F)(F)F)cc1C | inactive | 
Cc1ccc(NC(=O)C2CCN(S(=O)(=O)c3cc(-c4noc(C)n4)ccc3C)CC2)c(C)c1 | inactive | 
CC(C)CN1CCC1(C)C(=O)Nc1ccc(OC(F)F)cc1 (stereo not given) | inactive | 
Cc1ccc(C(=O)Nc2ccccc2F)cc1S(=O)(=O)N1CCOCC1 | inactive | 
Cc1cccc(NC(=O)C2CCN(S(=O)(=O)c3c(C)noc3/C=C/c3ccco3)CC2)c1 | inactive | 
CSc1ccccc1-c1nnc(NC(=O)c2ccc3c(c2)OCCO3)o1 | inactive | 
COc1ccc(C(=O)COC(=O)CCCC(=O)Nc2cc(C(F)(F)F)ccc2Cl)cc1 | inactive | 
CN(Cc1ccccc1)C(=O)c1cn(C)c2ccc(S(=O)(=O)N3CCCCC3)cc2c1=O | inactive | 
C/C(=N\NC(=O)c1ccc(C)cc1)C1C(=O)c2ccccc2C1=O | 4.47 µM (active) | 
Cc1ccc(Nc2c(-c3ccc(Cl)cc3)nc3sccn23)c(C)c1 | inactive | 
CC(=O)c1ccc(N2CCN(C3C(=O)c4ccccc4N3C(C)=O)CC2)cc1 (stereo not given) | inactive | 
O=C(Nc1ccc(Oc2ccccc2)cc1)C1CCN(S(=O)(=O)c2ccc(Cl)cc2)CC1 | inactive | 
CCc1ccc(NC(=O)Cn2c(=O)n(CCC(=O)NCc3ccc4c(c3)OCO4)c(=O)c3ccccc32)cc1 | inactive | 
COc1ccc(-c2nn(-c3ccccc3)cc2/C=N/Nc2ccccn2)cc1OC | 5.01 µM (active) | 
CCN(CC(=O)Nc1ccc(Cl)c(S(=O)(=O)N(C)C)c1)Cc1nc2ccccc2c(=O)[nH]1 |  | 0.695% [at 0.307 µM]
Cc1ccc(-n2cnc3cc(C(=O)NCCC4=CCCCC4)ccc32)cc1Cl | inactive | 
O=C1c2ccccc2C(=O)C1C(=O)C1CC1 | inactive | 
